About 14,000 (4.5%) of roughly 310,000 compounds showed an effect of 50% or more. The effect is printed as a negative number. Shown is part of a subset that was picked to be rich in strong results.
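Note: peak tail current of the secondary pulse compared with the same well before compound.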

Chain of human ether-à-go-go-related gene (hERG) potassium channel (Q12809 whole entry, looked up): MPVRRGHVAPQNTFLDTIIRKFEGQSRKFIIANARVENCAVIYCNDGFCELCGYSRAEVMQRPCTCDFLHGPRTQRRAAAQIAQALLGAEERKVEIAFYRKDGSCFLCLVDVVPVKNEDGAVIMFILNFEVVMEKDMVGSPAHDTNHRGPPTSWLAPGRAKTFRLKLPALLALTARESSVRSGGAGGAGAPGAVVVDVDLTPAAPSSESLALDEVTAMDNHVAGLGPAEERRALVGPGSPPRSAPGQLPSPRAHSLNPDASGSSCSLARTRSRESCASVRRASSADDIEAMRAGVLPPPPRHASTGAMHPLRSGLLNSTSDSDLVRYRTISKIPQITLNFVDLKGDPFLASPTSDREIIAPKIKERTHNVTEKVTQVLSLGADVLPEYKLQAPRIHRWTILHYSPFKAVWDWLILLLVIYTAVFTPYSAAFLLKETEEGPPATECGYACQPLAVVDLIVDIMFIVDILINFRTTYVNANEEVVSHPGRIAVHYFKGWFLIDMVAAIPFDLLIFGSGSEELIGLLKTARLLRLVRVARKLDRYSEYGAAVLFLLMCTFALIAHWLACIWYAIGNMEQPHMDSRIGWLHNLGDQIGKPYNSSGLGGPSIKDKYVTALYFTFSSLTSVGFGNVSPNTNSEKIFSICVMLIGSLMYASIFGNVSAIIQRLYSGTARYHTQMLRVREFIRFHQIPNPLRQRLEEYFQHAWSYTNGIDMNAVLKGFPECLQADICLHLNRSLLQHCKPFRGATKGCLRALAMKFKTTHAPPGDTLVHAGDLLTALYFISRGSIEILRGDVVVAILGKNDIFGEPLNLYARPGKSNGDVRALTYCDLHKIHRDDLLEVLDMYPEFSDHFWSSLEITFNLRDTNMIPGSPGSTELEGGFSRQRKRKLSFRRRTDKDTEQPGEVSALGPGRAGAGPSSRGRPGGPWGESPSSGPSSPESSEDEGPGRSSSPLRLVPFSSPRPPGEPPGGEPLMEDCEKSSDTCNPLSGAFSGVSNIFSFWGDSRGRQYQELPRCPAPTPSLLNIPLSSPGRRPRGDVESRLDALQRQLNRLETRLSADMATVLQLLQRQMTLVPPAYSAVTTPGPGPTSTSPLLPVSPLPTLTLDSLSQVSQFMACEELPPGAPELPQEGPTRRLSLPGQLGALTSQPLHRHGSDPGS

This assay addresses human ether-à-go-go-related gene (hERG) potassium channel (human, UniProt Q12809). Description: primary screen, population patch clamp on CHO cells stably expressing hERG; higher = less effect of the substance.
For `CCS(=O)(=O)N1CCC(C(=O)Nc2cccc(F)c2)CC1`, the “hERG current change (%, negative = inhibition) at 10uM” value is reported as -6.51%.

Regarding `Cc1ccccc1-c1nc(SCc2cccnc2)c2c(=O)n(C)c(=O)n(C)c2n1`, the “hERG current change (%, negative = inhibition) at 10uM” value came out at 10.5%.

Regarding `CCOC(=O)C1=C[C@]2(CC)CCCN3CCc4c(n1c1ccccc41)[C@@H]32`, the “hERG current change (%, negative = inhibition) at 10uM” value is reported as -91.8%.

As for `O=C(Cc1c(F)cccc1Cl)Nc1cc(S(=O)(=O)N2CCCCC2)ccc1N1CCOCC1`, the “hERG current change (%, negative = inhibition) at 10uM” value is -52.2%.

In the case of `Cc1ccccc1CN(C)CCc1ccccn1.O=C(O)C(=O)O`, the “hERG current change (%, negative = inhibition) at 10uM” value was -7.25%.

As to `COCc1ccc(C(=O)NC2CC(C)(C)Cc3c2cnn3-c2ccc(C)cc2)o1` (centres unmarked), the “hERG current change (%, negative = inhibition) at 10uM” value is recorded as -39.3%.

In the case of `N#C/C(=C/c1ccc2c(c1)OCO2)C(=O)Nc1ccc(O)cc1`, the “hERG current change (%, negative = inhibition) at 10uM” value amounted to -0.516%.

Consider `C[N+]1(C)CCC(OC(=O)C(c2ccccc2)c2ccccc2)CC1.[I-]`, for which the “hERG current change (%, negative = inhibition) at 10uM” value worked out at 1.2%.

For `CC(C)(C)N(NC(=O)OCc1ccccc1)C(=O)c1ccccc1Cl`, the “hERG current change (%, negative = inhibition) at 10uM” value turned out to be -17.5%.

For `O=C(Cc1c(F)cccc1Cl)NCCc1c[nH]c2ccccc12`, the “hERG current change (%, negative = inhibition) at 10uM” value stood at 8.99%.

As to `Cc1cc(Cl)ccc1OCCCC(=O)NN`, the “hERG current change (%, negative = inhibition) at 10uM” value was determined as 13.8%.

Turning to `Cc1ccc(NC(=O)c2ccc(C)c(S(=O)(=O)N3CCOCC3)c2)nc1`, the “hERG current change (%, negative = inhibition) at 10uM” value amounted to -6.9%.

As to `COc1ccc(-c2csc(N(CCCN(C)C)C(=O)c3ccc(C(C)(C)C)cc3)n2)cc1.Cl`, the “hERG current change (%, negative = inhibition) at 10uM” value came to 18%.

With `Cc1ccc(N2C(=O)C(NC(=O)c3ccccc3)(C(F)(F)F)C3=C2CC(C)(C)CC3=O)cc1` (centres unmarked), the “hERG current change (%, negative = inhibition) at 10uM” value is recorded as 7.2%.

Take `COc1ccc(CCNC(=O)C2CCC(=O)N(C3CCCCCC3)C2)cc1` (centres unmarked): the “hERG current change (%, negative = inhibition) at 10uM” value was 8.9%.

Take `CCC(N=c1cc(-c2ccc(OC)c(OC)c2)oc2ccc(C)cc12)C(=O)O` (centres unmarked): the “hERG current change (%, negative = inhibition) at 10uM” value is given as -20.7%.

For `COc1ccc(CNC(=O)CN(Cc2cccs2)C(=O)CCC(=O)Nc2ccccn2)cc1`, the “hERG current change (%, negative = inhibition) at 10uM” value is -41.1%.

For `Cc1cc(C)c(C(=O)OCCNC(=O)c2cccnc2)cc1C`, the “hERG current change (%, negative = inhibition) at 10uM” value is given as -17.3%.

As for `CC(=O)N[C@@H](C)c1nc2ccccc2n1CCCN1CCN(c2nc(-c3ccc(C)cc3)cs2)CC1`, the “hERG current change (%, negative = inhibition) at 10uM” value is recorded as -56.2%.

For the compound `C#CCOC(=O)C[N+](C)(C)C/C=C/c1ccccc1.[Cl-]`, the “hERG current change (%, negative = inhibition) at 10uM” value is 10.4%.

Take `COc1ccc(CN2CCN(C(=O)COc3ccc4ccccc4c3)CC2)c(OC)c1`: the “hERG current change (%, negative = inhibition) at 10uM” value is -52.6%.

Regarding `CC1=CC(C)[C@@H]2COC(c3ccc(O)cc3)[C@H]1C2C` (some centres unmarked), the “hERG current change (%, negative = inhibition) at 10uM” value was 4.96%.

Turning to `N#Cc1c(-c2ccco2)cc(-c2ccc(F)cc2)nc1N`, the “hERG current change (%, negative = inhibition) at 10uM” value is recorded as -2.08%.

(Values after publication PMC4336329 (PLoS ONE, 2015).)
